PubChem BioAssay (NCATS)
Records with an inconclusive call do not appear. Active and inactive are the calls of the source. Unless noted, the call rests on the fitted dose curve; in most records, active means well fitted curve in the direction sought with a large enough effect; inconclusive means small, poorly fitted or top-dose-only effect, or another doubt; inactive means no such curve, though single readings can be large; an effect the other way counts as inactive or inconclusive.

How the values were obtained:
[1] = qHTS profiling for inhibitors of Plasmodium falciparum proliferation (AID 504749); further: nearly all actives have a fitted effect of over 60% in size; further: potency means the concentration at half of the fitted maximal effect;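 on activity, negative = inhibition: 0% = DMSO vehicle and full inhibition = artemisinin control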; settings: P. falciparum in erythrocytes, SYBR Green DNA, 72 h
In short: (§1)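 SYBR Green fluorescence of parasite DNA, read after lysis and overnight dark incubation, measured growth over 72 h in erythrocyte culture at 0.3% parasitemia and 2.5% hematocrit. Data normalised to DMSO and 0.29 uM artemisinin, with plate-drift correction.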

3D7 = assay: as above; settings: P. falciparum in erythrocytes, SYBR Green DNA, 72 h; series mostly up to 28.7 µM
In short: as §1

7G8 = assay: as above; settings: P. falciparum in erythrocytes, SYBR Green DNA, 72 h; series mostly up to 28.7 µM
In short: as §1

AA1029 = assay: as above; settings: P. falciparum in erythrocytes, SYBR Green DNA, 72 h; series mostly up to 28.7 µM
In short: as §1

AS120 = assay: as above; settings: P. falciparum in erythrocytes, SYBR Green DNA, 72 h; series mostly up to 28.7 µM
In short: as §1

ATS189 = assay: as above; settings: P. falciparum in erythrocytes, SYBR Green DNA, 72 h; series mostly up to 28.7 µM
In short: as §1

ATS95 = assay: as above; settings: P. falciparum in erythrocytes, SYBR Green DNA, 72 h; series mostly up to 28.7 µM
In short: as §1

[2] = qHTS drug screen for cell cycle checkpoint inhibitors in PARPi-resistant BRCA-mutant ovarian cancer cell lines. (AID 1963452; calls by dose curve); settings: PEO1/OlaR viability, CellTiter-Glo luminescence, 96 h, stronger effect = lower value
In short: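 PEO1, PEO4 and PEO1/OlaR ovarian cancer cells, 600 per well, exposed 96 h at 37C to a dilution series. Viability read by CellTiter-Glo luminescence, normalized to DMSO and empty wells; activity summarized as Z-AUC.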

[3] = biological target: Nuclear receptor subfamily 1 group I member 2 (Homo sapiens) (UniProt O75469); assay: Dual reporter qHTS for antagonist of Pregnane X Receptor (hPXR) against the NCATS DSHEA and TCM libraries: Luminescence Readout (AID 1920060); settings: hPXR dual reporter cells, luciferase luminescence, antagonist mode; series mostly up to 40 µM;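 further: HepG2 cells carrying hPXR luciferase reporter stimulated with rifampicin at 2 µM; 0% is about no effect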
Sequence of Nuclear receptor subfamily 1 group I member 2 (Homo sapiens) (O75469 whole entry, looked up): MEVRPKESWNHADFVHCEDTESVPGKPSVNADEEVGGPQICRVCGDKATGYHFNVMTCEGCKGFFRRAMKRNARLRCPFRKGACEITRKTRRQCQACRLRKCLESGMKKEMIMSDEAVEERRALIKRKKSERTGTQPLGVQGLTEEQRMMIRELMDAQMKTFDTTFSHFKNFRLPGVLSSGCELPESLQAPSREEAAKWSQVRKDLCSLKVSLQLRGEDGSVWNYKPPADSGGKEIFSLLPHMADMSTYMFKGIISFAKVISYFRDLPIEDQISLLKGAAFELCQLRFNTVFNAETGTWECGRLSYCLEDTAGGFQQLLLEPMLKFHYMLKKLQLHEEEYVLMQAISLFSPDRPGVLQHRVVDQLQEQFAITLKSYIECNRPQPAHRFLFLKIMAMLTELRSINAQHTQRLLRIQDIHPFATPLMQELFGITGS
Source text: Assay Development and Screening Technology Laboratory (ADST)
National Center for Advancing Translational Sciences (NCATS), Rockville, MD
National Institute of Health (NIH), Bethesda, Maryland
Dietary Supplements and Natural Products have minor oversight of their safety and efficacy. We assembled a collection of Dietary Supplements and Natural Products (DSNP) as well as Traditional Chinese Medicinal (TCM) Plant extracts, which were screened against an in vitro panel of assays, including a liver cytochrome p450 enzyme panel, CAR/PXR signaling pathways, and P-gp transporter assays, to assess their activity. This pipeline facilitated the interrogation of Natural Product-Drug Interaction (NaPDI) through prominent metabolizing pathways. In addition, we compared the activity profiles of the DSNP/TCM substances with those of an approved drug collection. Many of the approved drugs have well-annotated mechanisms of action (MOA) while the MOAs for most of the DSNP and TCM samples remain unknown. Based on the premise that compounds with similar activity profiles tend to share similar targets or MOA, we clustered the library activity profiles to identify overlap with the NCATS Pharmaceutical Collection to predict the MOAs of the DSNP/TCM substances. Overall, we highlight four significant bioactivity profiles (measured by p-values) as examples of this prediction. To assess broad cytotoxicity, we employed screening against a HepG2 cell line. In addition, transporter-mediated drug interactions are utilized in the characterization of DDIs using a P-glycoprotein (P-gp) assays. To profile potential P-gp activity, a differential cell viability was measured against two cell lines: a parental KB-3-1 human cervical adenocarcinoma cell line and the drug-resistant subline KB-8-5-11 that overexpresses P-gp.
To this end, we profiled both collections for potential CAR and/or PXR activity, employing a previously published 1536-well qHTS assay.
[1] Lee TD, et al. A High-Throughput Screen of a Library of Therapeutics Identifies Cytotoxic Substrates of P-glycoprotein. Mol Pharmacol. Nov 2019;96(5):629-640. doi:10.1124/mol.119.115964
For PXR luciferase reporter gene assays, we used hPXR-LucHepG2cells provided by Dr. Taosheng Chen (Department of Chemical Biology and Therapeutics, St. Jude Children's Research Hospital). Cells were cultured in EMEM supplemented with 10% fetal bovine serum, 100U/mL penicillin and 100ug/mL streptomycin, and 500ug/mL of geneticin.
PROTOCOL TABLE (as described by Inglese J, Shamu CE and Guy RK. 2007)
SEQUENCE No. (e.g., 1, 2, 3, etc.); PARAMETER (e.g., Cells, Incubation, Reagent, etc.); VALUE; DESCRIPTION.
1; Cells; 5 uL; hPXR-LucHepG2; white solid-bottom Greiner plate. […]
8; Read; Fluorescence; ViewLux plate reader. […]
11; Read; Luminescence; ViewLux plate reader. […]

[4] = Dual reporter qHTS for antagonist of Pregnane X Receptor (hPXR) against the NCATS DSHEA and TCM libraries: Fluorescence Readout (AID 1920061); settings: PXR dual reporter cells, antagonist mode; series mostly up to 40 µM; further: 0% is about no effect
In short: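 Antagonist mode: rifampicin 2 uM final co-added with compounds to hPXR-LucHepG2 cells for 24 h at 37C. Viability by CellTiter-Fluor, Ex/Em 405/540 nm, 1 h; reporter by ONE-Glo luminescence.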

[5] = at 28.7 µM (top of the series), parasite line A
[6] = at 28.7 µM (top of the series), parasite line B
[7] = measured here: PEO1 parental Z-AUC

CC(C)CCOC(=O)c1ccc(N(C)C)cc1
inactive: activity, negative = inhibition [1, 5] 18.9% | activity, negative = inhibition [1, 6] 14.8% | Potency (3D7) | Potency (7G8) | Potency (AA1029) | Potency (AS120) | Potency (ATS189) | Potency (ATS95)

COc1ccc(-c2cc(=O)c3c(O)cc(O[C@@H]4O[C@H](CO[C@@H]5O[C@@H](C)[C@H](O)[C@@H](O)[C@H]5O)[C@@H](O)[C@H](O)[C@H]4O)cc3o2)cc1O
inactive: Z-AUC [2] 1.88
1.52: Z-AUC [2, 7]
0.98: Z-AUC ([2]; measured here: PEO4 Z-AUC)

COc1ccc(NS(=O)(=O)c2ccc(N)cc2)nn1
inactive: activity, negative = inhibition ([1]; at 12.8 µM (top of the series), parasite line A) 2.8% | activity, negative = inhibition ([1]; at 12.8 µM (top of the series), parasite line B) 13.5% | Potency (3D7) | Potency (7G8) | Potency (AA1029) | Potency (AS120) | Potency (ATS189) | Potency (ATS95)

C/C=C/C(=O)N(CC)c1ccccc1C
0.852: Z-AUC [2, 7]
inactive: Z-AUC [2] 0.904
0.821: Z-AUC ([2]; measured here: PEO4 Z-AUC)

Cc1ncc(CO)c(CN)c1O
inactive: activity, negative = inhibition [1, 5] 7.32% | activity, negative = inhibition [1, 6] 18.3% | Potency (3D7) | Potency (7G8) | Potency (AA1029) | Potency (AS120) | Potency (ATS189) | Potency (ATS95)

CC(C)CCCC(C)CCCC(C)CCCCC(C)CCCC(C)CCCC(C)C (stereo not drawn)
inactive: activity, negative = inhibition [1, 5] -0.284% | activity, negative = inhibition [1, 6] 17.5% | Potency (3D7) | Potency (7G8) | Potency (AA1029) | Potency (AS120) | Potency (ATS189)

Cc1cc(O)cc(C)c1Cl
active: Potency (7G8) 10 µM
inactive: activity, negative = inhibition [1, 5] -2.51% | activity, negative = inhibition [1, 6] -4.56% | Potency (3D7) | Potency (AA1029) | Potency (AS120)

CCN(CC)C(=O)c1cccc(C)c1
inactive: activity, negative = inhibition [1, 5] 7.82% | activity, negative = inhibition [1, 6] 6.22% | Potency (3D7) | Potency (7G8) | Potency (AA1029) | Potency (AS120) | Potency (ATS189) | Potency (ATS95)

CCOC(=O)[C@H](CCc1ccccc1)N[C@@H](C)C(=O)N1CCC[C@H]1C(=O)O
0.867: Z-AUC ([2]; measured here: PEO4 Z-AUC)
0.764: Z-AUC [2, 7]
inactive: Z-AUC [2] 0.643 | activity, negative = inhibition [1, 5] 7.69% | Potency (3D7) | Potency (7G8) | Potency (AS120) | Potency (ATS189) | Potency (ATS95)

O=C(/C=C/c1ccc(O)c(O)c1)O[C@@H]1C[C@@](OC(=O)/C=C/c2ccc(O)c(O)c2)(C(=O)O)C[C@@H](O)[C@@H]1O
inactive: outcome [3] | outcome [4]

CC(=O)Nc1ccccc1
inactive: activity, negative = inhibition [1, 5] 1.91% | activity, negative = inhibition [1, 6] -0.613% | Potency (3D7) | Potency (7G8) | Potency (AA1029) | Potency (AS120) | Potency (ATS189)

O=C(O)Cn1c(C(=O)Nc2nc(-c3ccccc3Cl)cs2)cc2ccccc21
inactive: activity, negative = inhibition [1, 5] 10.1% | activity, negative = inhibition [1, 6] 5.81% | Potency (3D7) | Potency (7G8) | Potency (AA1029) | Potency (AS120) | Potency (ATS189) | Potency (ATS95)

CN1C(C)(C)CCCC1(C)C
inactive: activity, negative = inhibition [1, 5] 8.89% | activity, negative = inhibition [1, 6] 5.87% | Potency (3D7) | Potency (7G8) | Potency (AA1029) | Potency (AS120) | Potency (ATS189) | Potency (ATS95)

O=c1[nH]c(=O)n([C@H]2C[C@H](O)[C@@H](CO)O2)cc1I
0.916: Z-AUC ([2]; measured here: PEO4 Z-AUC)
inactive: Z-AUC [2] 1.59
0.705: Z-AUC [2, 7]
